The list is not random: actives were taken first. Their share in the collection is about 7.5%.
FLuc counter: firefly luciferase modulation, counter-screen for miR-21 project | purified FLuc, Km substrates, luminescence inhibition | Potency, µM (titrated, usually from 57.5 µM), for the others: at the highest dose activity change, negative = inhibition, hits mostly inhibitors | hit rate 6.9% among 360,000 | AID 588342;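 also: plate controls were vehicle for no effect and reference inhibitor for full effect; nearly all actives have a fitted effect of over 55% in size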
Target sequence (P08659 whole entry, looked up): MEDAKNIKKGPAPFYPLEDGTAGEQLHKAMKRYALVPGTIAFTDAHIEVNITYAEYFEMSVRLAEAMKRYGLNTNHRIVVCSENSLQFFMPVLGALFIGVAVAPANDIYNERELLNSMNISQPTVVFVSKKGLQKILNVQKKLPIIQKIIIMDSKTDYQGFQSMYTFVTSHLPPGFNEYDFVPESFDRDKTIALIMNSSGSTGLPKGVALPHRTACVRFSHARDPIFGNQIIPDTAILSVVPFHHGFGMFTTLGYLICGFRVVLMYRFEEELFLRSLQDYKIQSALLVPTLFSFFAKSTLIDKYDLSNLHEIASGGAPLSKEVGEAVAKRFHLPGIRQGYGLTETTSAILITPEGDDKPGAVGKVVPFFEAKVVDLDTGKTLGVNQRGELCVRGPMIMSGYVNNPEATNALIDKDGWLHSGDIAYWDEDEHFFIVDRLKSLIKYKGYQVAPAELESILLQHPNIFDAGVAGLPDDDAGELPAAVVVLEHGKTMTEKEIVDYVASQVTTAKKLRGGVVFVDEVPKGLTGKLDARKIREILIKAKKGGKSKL
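Biochemical qHTS of compounds, final roughly 60 µM downward over six points, against 10 nM purified firefly luciferase using Km concentrations of substrates (10 uM D-luciferin, 10 uM ATP) in Tris acetate pH 7.5 buffer; luminescence output.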
KinaseGlo FLuc: blocks Kinase-Glo luciferase, a counter-screen artifact. Q27757. Kinase-Glo luciferase, ATP luminescence, 8 min. Potency, µM (highest dose often 38.3 µM), without a hit: at the highest dose activity change, negative = inhibition, usual class: inhibitors. hit rate 0.28% among 200,000. AID 1379; also: % is scaled to controls: 0 for no effect and ±100 for the full control effect; nearly all actives have a fitted effect of over 60% in size
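Substrate mix (final 50 mM imidazole pH 7.2, 50 mM KCl, 7 mM MgCl2, 10 uM ATP, 0.01% Tween 20, 0.05% BSA) plus pin-tool compound, then Kinase-Glo detection mix; 8 min ambient, luminescence read.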
ELG1 genotox: genotoxicity induction in ELG1-luciferase HEK293T cells; AID 504466; hit rate 1.3% among 330,000; Potency, µM (series often up to 46 µM), for the others: top-dose activity change, positive = activation, most hits filed as activators; HEK293T ELG1-luciferase reporter, luminescence, 16 h; also: % of control where 0% means no effect; nearly all actives have a fitted effect of over 60% in size
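After overnight (16 hr) compound treatment at 37 °C, ELG1-luciferase HEK293T cells were lysed with ONE-Glo; luminescence quantified 30 min later at room temperature.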
Rab9 prom act: Rab9 promoter activation | Huh7 Rab9 promoter-luciferase reporter, luminescence, 24 h | Potency, µM (highest dose often 9.22 µM), inactives show at the highest dose activation, negative = inhibition, actives largely listed as activators | hit rate 2.8% among 320,000 | AID 485297; also: % of control where 0% means no effect; nearly all actives have a fitted effect of over 60% in size
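Steps: seed 1500 Huh7 Rab9-luc cells per well, rest 2 h at 37 °C; add compound in DMSO; incubate 24 h; add luciferase reagent, 10 min ambient; read luminescence.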
NPC1 prom act: NPC1 promoter activation. Huh7 NPC1 promoter luciferase reporter, 24 h. Potency, µM (top dose mostly 9.22 µM), for the others: top-dose activation, actives largely listed as activators. hit rate 2.4% among 320,000; also: % of control where 0% means no effect; nearly all actives have a fitted effect of over 60% in size
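Huh7 reporter cells (NPC1 promoter driving luciferase) are dosed with compound for 24 h at 37 °C, 5% CO2; luciferase detection reagent is then added and luminescence measured after 10 min at ambient temperature.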
SMN2 splice enh: enhancers of SMN2 splice variant expression; HEK293 SMN2-luciferase splicing reporter, luminescence, 30-36 h; Potency, µM (highest dose often 46.1 µM), inactives show top-dose activity change, positive = activation, actives largely listed as activators; hit rate 2.8% among 210,000; AID 1458; also: % of control where 0% means no effect; nearly all actives have a fitted effect of over 55% in size
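HEK293 cells carry an SMN2 minigene-luciferase reporter in which exon 7 inclusion puts luciferase in frame. Cells were seeded at 2000 cells/well, attached for 10-12 hours, then exposed to compounds for 30-36 hours at 37C before ONE-Glo luminescence.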
An asterisk follows results filed as active; ? = inconclusive; / = not tested or not shown; [ ] = remark or other dose. Calls follow the shape of the dose curve; as a rule, active = well fitted curve in the direction sought with a large enough effect; inconclusive = small, poorly fitted or top-dose-only effect, or another doubt; inactive = no such curve, though single readings can be large; an effect the other way counts as inactive or inconclusive. Potency is read from the fitted curve at half-maximal effect.

SMILES	FLuc counter	KinaseGlo FLuc	ELG1 genotox	Rab9 prom act	NPC1 prom act	SMN2 splice enh
CC(=NCc1ccco1)c1c(C)[nH]n(-c2nc3ccccc3s2)c1=O	7.57µM*	/	3.66µM*	?	?	/
Cc1ccc(CSCC(=O)Nc2ccc3c(c2)OCO3)cc1	-15.8%	1.1%	-1.0%	-0.3%	11.2%	6.5%
Cc1onc(NC(=O)c2ccc(Cl)cc2Cl)c1Br	?	-1.8%	?	3.16µM*	?	/
COCCN(C(=O)Cc1cccs1)c1nnc(-c2cccnc2)s1	-0.9%	-2.4%	0.8%	15.9%	-4.3%	-18.8%
N#CC(C(=O)Nc1cccc(Cl)c1)=C1Nc2ccccc2N1	4.0%	1.7%	4.4%	2.5%	10.6%	26.8%
Cc1c(NC(=O)c2ccccc2F)cccc1-c1nc2cccnc2s1	-9.9%	/	/	/	/	/
COc1ccc(OC)c(CNC(=O)c2nn(-c3ccc(OC)c(Cl)c3)c(=O)c3c2c2ccccc2n3C)c1	0.8%	/	/	/	/	9.5%
CC(C)CNC(=O)COC(=O)c1c2c(nc3ccccc13)/C(=C/c1cccs1)CC2	5.36µM*	/	-11.0%	-7.1%	-29.5%	/
Cc1cc(=O)n2c(n1)SCOC2	3.4%	/	0.2%	-0.5%	14.0%	/
Cc1c(C(=O)Nc2cccc([N+](=O)[O-])c2)cnn1-c1ccccc1	9.53µM*	/	?	2.51µM*	2.82µM*	/
Cc1cc(OCc2cc(C(=O)N(C)C3CCOCC3)no2)cc(C)c1Cl	21.3µM*	/	18.4%	3.98µM*	3.55µM*	/
S=c1[nH]nc(-c2cc(-c3ccccc3)n[nH]2)n1/N=C/C=C/c1ccccc1	6.75µM*	/	3.1%	1.4%	-1.3%	/
N=C1/C(=C\c2ccc(SCc3ccccc3)o2)C(=O)N=C2SC=NN12	13.5µM*	2.9%	3.5%	-4.1%	-5.6%	8.2%
Cc1ccc(O)c(C=Nc2cc(C)ccc2O)c1	-6.8%	-1.2%	-0.1%	0.3%	-0.4%	16.7%
Cc1cc(/C=C2/C(=O)NN(c3ccccc3)C2=O)c(C)n1-c1cccc(O)c1	0.135µM*	-20.7%	?	3.55µM*	1.58µM*	-25.4%
O=C(O)COC(=O)Cc1ccccc1Nc1c(Cl)cccc1Cl	-5.8%	1.2%[17.1 µM]	1.3%	8.7%	-0.6%	3.7%[20.6 µM]
CCn1cc(C(=O)NCc2ccc(C)cc2)c(=O)c2cc(S(=O)(=O)N3CCCCCC3)ccc21	-13.4%	/	/	/	/	/
CN(C)c1ccc(/C=N\NC(=O)c2cnc3ccccc3c2)cc1	/	-3.7%[7.66 µM]	/	/	/	-5.9%[9.22 µM]
O=C(O)c1ccc(NS(=O)(=O)c2cccc3cccnc23)cc1	-0.9%	1.5%	1.1%	-5.0%	-0.4%	-7.3%
Cc1cccc(C(=O)n2c(=S)nc3cc(C)ccn32)c1	0.19µM*	/	0.461µM*	0.251µM*	0.562µM*	/
N=C(N)SCc1ccc(Cl)cc1Cl (tested in a mixture with another compound)	/	-2.6%[7.66 µM]	/	/	/	-0.6%[9.22 µM]
CCOC(=O)c1sc(Nc2ccccc2Cl)nc1C	15.1µM*	/	?	?	?	/
COc1ccc(NC(=O)c2cc3ccccc3o2)c(OC)c1	5.36µM*	/	/	/	/	/
COc1ccccc1OCCSc1nc2ccccc2n1CCC(=O)O	26.9µM*	/	6.1%	-2.1%	1.5%	/
COc1cc(C2Nc3cccc4cccc(c34)N2)cc(OC)c1OC(C)=O	16.9µM*	-6.9%	4.8%	1.5%	-2.3%	3.6%
SMILES	FLuc counter	KinaseGlo FLuc	ELG1 genotox	Rab9 prom act	NPC1 prom act	SMN2 splice enh
CCCCCc1nnc(NC(=O)C2=COCCO2)s1	19µM*	/	?	2.24µM*	2.82µM*	/
O=C(Nc1nc2c(F)cc(F)cc2s1)c1ccccn1	0.675µM*	?	9.2µM*	0.1µM*	0.112µM*	2.82µM*
CCCc1nc2oc3ccccc3c(=O)c2c(=O)n1-c1ccccc1	-9.1%	/	?	13.4%	12.8%	/
COCCNC(=O)c1cccc(OC2CCN(Cc3ccc(OC(F)F)cc3)CC2)c1	-1.3%	/	-9.1%	-2.0%	-7.0%	/
COc1ccc(NC(=O)COC(=O)c2ccc(-n3cnnn3)cc2)cc1Cl	13.8%	/	-2.0%	-1.5%	-6.2%	/
N#C/C(=C/c1ccc(N2CCOCC2)o1)c1ccc(Cl)cc1	8.49µM*	-1.3%	?	2.82µM*	3.55µM*	?
CCn1nc(NS(=O)(=O)c2ccc(NC(C)=O)cc2)c2cc3ccc(C)cc3nc21	26.9µM*	/	2.0%	0.7%	1.0%	/
